Screening results: PubChem BioAssay, National Center for Advancing Translational Sciences (NCATS)
G9a block – qHTS Assay for Inhibitors of Histone Lysine Methyltransferase G9a | AID 504332, 2011 | G9a H3K9 monomethylation, AlphaScreen, 2 h | Histone-lysine N-methyltransferase EHMT2 (Homo sapiens), Q96KQ7 | Potency, µM (top dose mostly 102 µM), for the others: at the highest dose activity, negative = inhibition, hits mostly inhibitors | hit rate 8.8% among 350,000; also: % is scaled to controls: 0 for no effect and ±100 for the full control effect; nearly all actives have a fitted effect of over 75% in size
Target sequence (Q96KQ7 913-1193 limits assumed): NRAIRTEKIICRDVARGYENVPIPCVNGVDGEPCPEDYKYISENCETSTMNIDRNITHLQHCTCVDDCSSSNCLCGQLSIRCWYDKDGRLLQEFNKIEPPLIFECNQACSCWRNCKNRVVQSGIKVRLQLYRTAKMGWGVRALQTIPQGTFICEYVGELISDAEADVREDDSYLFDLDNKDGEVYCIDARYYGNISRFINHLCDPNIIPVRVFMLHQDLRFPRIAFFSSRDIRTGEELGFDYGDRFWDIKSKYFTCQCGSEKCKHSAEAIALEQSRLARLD
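Step 1: enzyme (final 20 nM) with compound, 15 min RT. Step 2: substrate peptide 500 nM and SAM 20 uM, 2 h RT. Step 3: anti-H3K9me1 antibody and AlphaScreen beads, 10 min, then plate read.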
JMJD2A Tudor – qHTS Assay for Inhibitors of JMJD2A-Tudor Domain; hit rate 4.4% among 390,000; Potency, µM (series often up to 114 µM), inactives show at the top dose activity change, negative = inhibition, hits mostly inhibitors; AlphaScreen JMJD2A-Tudor / H3K4me3 peptide binding; Lysine-specific demethylase 4A (Homo sapiens), O75164; also: % is scaled to controls: 0 for no effect and ±100 for the full control effect; nearly all actives have a fitted effect of over 50% in size
HP1b chromo inh – HTS for Inhibitors of HP1-beta Chromodomain Interactions with Methylated Histone Tails | Chromobox protein homolog 1 (Homo sapiens), P83916 | AlphaScreen HP1-beta / biotin-H3K9me3 peptide binding | Potency, µM (titrated, usually from 114 µM), without a hit: top-dose activity change, negative = inhibition, usual class: inhibitors | hit rate 0.56% among 390,000; also: nearly all actives have a fitted effect of over 70% in size
Target sequence (P83916 whole entry, looked up): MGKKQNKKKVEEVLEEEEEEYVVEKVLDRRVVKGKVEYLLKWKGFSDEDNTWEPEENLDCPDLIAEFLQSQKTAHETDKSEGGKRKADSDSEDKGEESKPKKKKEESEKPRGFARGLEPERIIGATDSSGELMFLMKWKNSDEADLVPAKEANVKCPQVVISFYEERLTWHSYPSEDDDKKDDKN
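AlphaScreen: HP1-beta (50 nM) preformed 30 min with biotin-H3(1-18)K9me3 peptide (50 nM) in PBS pH 7.4, 0.01% Tween-20. Compound added for 30 min at RT, then streptavidin donor/nickel chelate acceptor beads (10 ug/mL) for 30 min.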
Sfp PPTase inh – qHTS Assay for Inhibitors of Bacillus subtilis Sfp phosphopantetheinyl transferase (PPTase); AID 1490, 2009; Biochemical Sfp PPTase activity, qHTS; hit rate 3.5% among 310,000; Potency, µM, for the others: largest response in the series, negative = inhibition, most hits filed as inhibitors; 4'-phosphopantetheinyl transferase ffp (Bacillus subtilis), Q9F4F7;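 also: the enzyme is Sfp with the accession as filed and its product quenches rhodamine fluorescence; 0% = enzyme reaction without inhibitor and -100% = no enzyme wells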
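Step 1, compound plus 15 nM Sfp-PPTase, 15 min, room temperature. Step 2, add rhodamine-CoA (5 uM) and BHQ-2-YbbR (12.5 uM). Step 3, read 525/598 nm fluorescence at 0 and 30 min.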
BAZ2B inh – qHTS Assay for Inhibitors of BAZ2B | Bromodomain adjacent to zinc finger domain protein 2B (Homo sapiens), Q9UIF8 | AlphaScreen BAZ2B-H3K14Ac peptide displacement | Potency, µM (titrated, usually from 114 µM), without a hit: at the highest dose activity change, negative = inhibition, usual class: inhibitors | hit rate 4.4% among 360,000; also: % is scaled to controls: 0 for no effect and ±100 for the full control effect; nearly all actives have a fitted effect of over 60% in size
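AlphaScreen displacement: compounds (up to 110uM) incubated 30 min at room temperature with a preformed 50 nM BAZ2B/50 nM biotinylated H3K14Ac peptide complex in PBS pH 7.4 with Tween-20. Donor and acceptor beads at 10 ug/mL final added, 20 min light-protected before reading.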
* = called active by the depositor; ? = inconclusive; nt = no result given; ! = not active in a repeat; [ ] = remark or other dose. Compounds with a hit are over-represented: about 12% of the library has one in this group of screens. Calls follow the shape of the dose curve; as a rule, active = well fitted curve in the direction sought with a large enough effect; inconclusive = small, poorly fitted or top-dose-only effect, or another doubt; inactive = no such curve, though single readings can be large; an effect the other way counts as inactive or inconclusive. Potency is read from the fitted curve at half-maximal effect.

SMILES | G9a block | JMJD2A Tudor | HP1b chromo inh | Sfp PPTase inh | BAZ2B inh
O=c1cc(-c2ccc(O)c(O)c2)oc2cc(O)cc(O)c12 | 10µM* | 45µM* | -15% | ? | 79µM*
Cc1cccc(N2C(=O)NC(=O)/C(=C/c3cc4c(cc3[N+](=O)[O-])OCO4)C2=O)c1 | 8.9µM* | 79µM* | ? | 35µM* | -28%
Fc1ccc(C(OCCN2CCN(C/C=C/c3ccccc3)CC2)c2ccc(F)cc2)cc1 | 11µM* | nt | nt | 45µM* | nt
COC(=O)C1=C(c2c(C)noc2C)C[C@@H]2CC[C@H]1N2C(=O)N1CCC(O)(c2ccc(Cl)cc2)CC1 | 8%[0.501 µM] | -2% | 50% | nt | 8%
Fc1ccc(C(OCCN2CCCC2)c2ccc(F)cc2)cc1 | 2%[59 µM] | -24% | 21% | 3% | 5%
C=C(C)CC1(CC)C(=O)NC(=S)NC1=O | nt | -14% | -3% | nt | nt
Cc1ccc(-c2nc(CN3C(=O)CN=C(c4ccccc4)c4cc(Cl)ccc43)c(C)o2)cc1 | -31%[59 µM] | 1% | 46% | nt | -1%
CC1=NN(c2ccccc2)C(=O)C1/C=C1/C(=O)NC(=O)N(c2cccc(C)c2)C1=O (centres undefined) | -19%[59 µM] | nt | nt | -13% | ?
COc1ccc(N2C(=O)/C(=C/c3ccc(C)o3)C(=O)NC2=S)c(OC)c1 | 12%[0.501 µM] | 50µM* | -23% | 40µM* | 50µM*
Fc1ccc(C(OCCN2CCN(CCCc3ccccc3)CC2)c2ccc(F)cc2)cc1 | ? | 50µM* | -21% | 12% | nt
c1cncc(CNC2CCCC2)c1 | 8%[0.501 µM] | ? | 39% | -1% | ?
COP(=S)(OC)Oc1ccc(Sc2ccc(OP(=S)(OC)OC)cc2)cc1 | ? | 113% | 139% | 40µM* | nt
CCOC(=O)CSCCOc1ccc(C=C2C(=O)NC(=O)NC2=O)cc1OC | 22µM* | -19% | 31% | -85% | ?
CC1C(c2cccs2)=[N+]([O-])C(C)(C(=O)c2ccc(F)cc2)N1O (centres undefined) | nt | -14% | 18% | nt | nt
Cc1ccc2c(c1)C1CN(C)CCC1N2C(=O)c1cccs1 (centres undefined) | 9% | -14% | 1% | -3% | -20%
CN1CCN(c2ccc(N)cc2)CC1 | 13µM* | ? | -11% | 9% | ?
COc1ccc2c3c1OC1C(=O)CC[C@@]4(O)[C@@H](C2)N(C)CC[C@]314 (some centres undefined) | nt | -5% | 57% | nt | nt
Cc1ccc2c(c1)C1CN(C)CCC1N2C(=O)Cc1cccs1 (centres undefined) | 79µM* | -20% | 10% | 12% | -4%
Cc1ccc(Cl)cc1N1CCN(C(=O)C2CCN(Cc3nc(-c4ccc(Cl)cc4)oc3C)CC2)CC1 | ? | ? | -16% | nt | 8.9µM*
CC(=O)CC(=O)C1C(=O)N(C)C(=O)N(C)C1=O | -28% | -10% | 28% | 0% | -10%
c1cncc(CNC2=NCCCCC2)c1 | ? | -12% | 4% | 8% | 79µM*
NC(N)=N/N=C\c1c(Cl)cccc1Cl | 3%[2.33 µM] | nt | nt | -14% | nt
CN1C[C@H]2CON(C)[C@H]2C[C@H]1c1cccc(Br)c1 | nt | -11% | 44% | nt | nt
COc1cc(C=C2C(=O)NC(=O)NC2=O)ccc1O | -11%[12.7 µM] | -9% | 38% | ? | -8%
C[N+](C)(C)CCCl | nt | nt | nt | 12% | nt
SMILES | G9a block | JMJD2A Tudor | HP1b chromo inh | Sfp PPTase inh | BAZ2B inh
CCOC(=O)COc1ccc(/C=C2\C(=O)NC(=S)N(c3ccc(OC)cc3)C2=O)cc1OC | ? | 35µM* | 11% | 45µM* | ?
CCN1CCN(c2ccc(N)cc2C)CC1 | 32µM* | ? | -14% | 14% | ?
Cc1cc(C)c(C(=O)N2CCC3(CC2)OCCO3)c(C)c1 | nt | -1% | 24% | -2% | 5%
COC(=O)COc1ccc(/C=C2\C(=O)NC(=S)N(c3ccc(C)cc3)C2=O)cc1OC | 11µM* | ? | 17% | 40µM* | -31%
O=C1NC(=O)C(=Cc2cc3c(cc2[N+](=O)[O-])OCO3)C(=O)N1 | 7.9µM* | -35% | 0% | -89% | -29%
S=P(Nn1cnnc1)(c1ccc(Br)cc1)c1ccc(Br)cc1 | -21% | -25% | 25% | 79µM* | -5%
COc1ccc(N2C(=O)/C(=C/c3ccc(OC)c(OC)c3)C(=O)NC2=S)cc1 | nt | 56µM* | ? | -94% | -30%
CC(Oc1ccc(-c2ccccc2)cc1)C(=O)O (centres undefined) | 33%[12.7 µM] | -15% | 16% | 18% | -3%
Cc1ccc(C)c(N2CCN(C(=O)C3CCN(Cc4nc(-c5cccc(Cl)c5)oc4C)CC3)CC2)c1 | ? | 40µM* | -23% | nt | 8.9µM*
N.N.N.N.N.N.N.N.N.N.N.N.N.N.O.O.[Cl-].[Cl-].[Cl-].[Cl-].[Cl-].[Cl-].[Ru].[Ru].[Ru] | 3.2µM* | nt | nt | nt | nt
CCN1CCN(c2ccc(N)cc2)CC1 | 40µM* | -28% | 3% | 5% | -18%
O=c1c(O)c(-c2ccc(O)c(O)c2)oc2cc(O)cc(O)c12 | 13µM* | ? | -8% | 56µM*! | ?
CC(N)C(=O)OC(C)(C)Cc1ccc(Cl)cc1 (centres undefined) | 4%[59 µM] | -26% | 38% | 15% | 4%
Fc1ccc(C(OCCN2CCCC2)c2ccc(Br)cc2)cc1 (centres undefined) | -9%[59 µM] | 5% | 46% | 40µM* | 0%
CN1C(=O)C(C2(C#N)CCCCC2)C(=O)N(C)C1=O | 50µM* | -11% | 42% | 10% | 12%
Cc1cc(C)nc(NS(=O)(=O)c2ccc(NC(=S)NC(=O)C3CCCC3)cc2)n1 | ? | -5% | 23% | -10% | ?
O=c1c2ccccc2nc(CN2CCCCCC2)n1-c1ccc(F)cc1 | 28µM* | -22% | 25% | -5% | 0%
